The nature of test [1]: inhibitors of TNFa-induced NFkB p65 translocation, primary screen, imaging, HUVEC, MLSMR starter and 10KST1 sets (AID 438;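 active = inhibition above 20% together with a positive visual image hit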;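 note: compound added about 3h40 before a 20 min TNFalpha stimulation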;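 for inhibition: signal is the nuclear over cytoplasmic p65 intensity ratio per well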). The settings on record: HUVEC TNFa-induced p65 nuclear translocation; cell count: measured here: nuclei count (cytotoxicity indicator), at 2.08 µM; inhibition: at 2 µM, stronger effect = higher value, 0% TNFa-plus-vehicle, 100% no-TNFa wells.
Test [2] can be described thus: reduction of polyQ htt aggregates in cells – imaging, exon1htt(103Q)mCFP cells, high-content imaging, primary screen (AID 483;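 active = visual image review flags a hit and inhibition of aggregation exceeds 20%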;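 note: compound exposure lasted 3 days before fixation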;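 for nuclei count: percent of the per-plate median nuclei count of sample wells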). The settings on record: exon1htt(103Q)mCFP cell line, aggregate imaging, at 2 µM; inhibition of aggregation: stronger effect = higher value; nuclei count: measured here: cell count, toxicity.
Test [3] can be described thus: endothelial E-selectin expression blockers – imaging, HUVEC, immunofluorescence, MLSMR starter and 10KST1 sets, primary screen (AID 487;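 active = visually confirmed hit in the image check and inhibition above 20%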;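 for inhibition: signal is fraction of cell area covered by stained E-selectin grains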;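 for nuclei count: 100% = median nuclei count of all wells on the same plate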). The note with it: HUVEC TNFalpha-induced E-selectin immunofluorescence imaging, at 2 µM; inhibition: stronger effect = higher value; nuclei count: measured here: cell number, toxicity.
Test [4] has as its target Voltage-gated potassium channel subunit beta-2 (Rattus norvegicus) (UniProt P62483). Description: inhibitors of rat Kvbeta2 reductase activity – biochemical, NADPH fluorescence, primary screen (AID 622;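 active = fluorescence slope higher than the sample average by over 3 SD, cut at about -0.22 in these data, passing the limit was not always enough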;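 note: slope of raw intensity against log time taken from 70 to 1610 s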). The settings on record: recombinant KvBeta, 4-cyanobenzaldehyde reduction, at 10 µM, stronger effect = higher value.
Test [5] shares this target. Kind of test: enhancers of rat Kvbeta2 NADPH turnover – biochemical, NADPH fluorescence, primary screen (AID 623;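 active = NADPH fluorescence slope more negative than the mean of all samples by about 3 SD, 99.7% confidence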;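 note: fluorescence intensity change per second fitted from 20 to 320 s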). The note with it: Recombinant KvBeta, NADPH fluorescence decrease slope, 10 min; at 10 µM; stronger effect = lower value.
Test [6] concerns the target Alpha-2C adrenergic receptor (Homo sapiens) (UniProt P18825). Kind of test: compounds altering alpha2C-coupled GIRK flux – cell-based, HEK293 alpha2C/GIRK1/2, thallium flux, primary screen (AID 624;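 active = fluorescence slope after compound addition differing from the mean of all screened samples at 99.7% confidence, in either direction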;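 note: slope of fluorescence ratio to pre-addition baseline per second over 15 to 24 s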). The settings on record: thallium flux BTC fluorescence, at 10 µM, actives lie on both sides.
Test [7] is described as follows: blockers of RIG-like receptor reporter activation – cell-based, Sendai virus stimulus, luciferase, 10K MLSCN set, TLR/RLR signaling modifier project, primary screen (AID 602276).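 Note: firefly luciferase from ISG56 promoter only with Renilla not read in this screen; 0% = Sendai virus plus DMSO and 100% = medium plus DMSO without virus.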 The settings on record: HEK293 RL24 IRF3 luciferase reporter, at 10 µM, stronger effect = higher value. For orientation: In a reporter assay the amount or activity of a reporter protein is the signal.

A short description of test [8]: TLR3 IRF3 reporter activation blockers – cell-based, poly I:C stimulus, luciferase, 10K MLSCN set, primary screen (AID 602277;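 active = inhibition of the reporter signal at or above 50%; inactive = inhibition below 50%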). The settings on record: HEK293-TLR3 RL24 IRF3 luciferase reporter, at 10 µM, stronger effect = higher value.

Consider 14 compounds from PubChem BioAssay.

By inhibition is commonly meant the drop in the measured response relative to a control, in per cent.

Activity calls are given as the source filed them.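 Rule for the calls, unless noted: active = inhibition at or above 50% at 10 µM; inactive = inhibition below 50%.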

Sequence of Voltage-gated potassium channel subunit beta-2 (Rattus norvegicus) (P62483 whole entry, looked up): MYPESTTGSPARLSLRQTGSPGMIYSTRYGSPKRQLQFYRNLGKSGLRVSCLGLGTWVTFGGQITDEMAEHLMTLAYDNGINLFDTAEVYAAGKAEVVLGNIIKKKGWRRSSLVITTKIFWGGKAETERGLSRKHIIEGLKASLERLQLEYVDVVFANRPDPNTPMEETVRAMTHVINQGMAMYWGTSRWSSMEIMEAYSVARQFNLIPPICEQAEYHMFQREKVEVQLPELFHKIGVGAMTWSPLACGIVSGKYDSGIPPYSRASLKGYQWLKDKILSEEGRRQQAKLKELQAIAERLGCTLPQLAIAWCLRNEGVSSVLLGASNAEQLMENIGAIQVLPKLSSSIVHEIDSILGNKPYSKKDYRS
Sequence of Alpha-2C adrenergic receptor (Homo sapiens) (P18825 whole entry, looked up): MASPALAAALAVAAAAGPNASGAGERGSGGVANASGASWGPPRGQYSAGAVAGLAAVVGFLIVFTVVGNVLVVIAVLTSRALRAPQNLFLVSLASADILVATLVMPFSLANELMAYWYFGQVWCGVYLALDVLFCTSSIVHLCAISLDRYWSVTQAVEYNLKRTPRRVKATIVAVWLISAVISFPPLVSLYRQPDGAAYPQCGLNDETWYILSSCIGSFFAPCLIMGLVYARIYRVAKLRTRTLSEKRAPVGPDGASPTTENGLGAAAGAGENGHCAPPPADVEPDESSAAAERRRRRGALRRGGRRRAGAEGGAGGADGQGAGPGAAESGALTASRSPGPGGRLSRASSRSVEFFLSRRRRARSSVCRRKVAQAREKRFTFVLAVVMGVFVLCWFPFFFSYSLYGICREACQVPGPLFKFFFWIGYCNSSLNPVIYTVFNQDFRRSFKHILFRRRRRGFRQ

For `Cc1ncc(CSc2nc3ccccc3[nH]2)c(N)n1`, the cell count in test [1] was 920. Further, the inhibition was 11.9% (inactive) in test [1], -37.5% (inactive) in test [3], 4.12% (inactive) in test [7] and -10.7% (inactive) in test [8]. Further, the inhibition of aggregation in test [2] was -17.1% (inactive). For the same compound, the nuclei count was found to be 115% in test [2] and 109% in test [3]. Besides, the fluorescence slope in test [4] is -0.606 (inactive). Also, the NADPH fluorescence slope in test [5] is -9.7e-06 (inactive). For the same compound, the slope in test [6] was 0.00699 (inactive).

As for `CC1CCCN(C(=O)c2cc3c(-c4ccc(Cl)cc4)nn(C)c3s2)C1` (centres undefined), in test [1], the cell count amounted to 749. Besides, the inhibition in test [1] is -1.7% (inactive); in test [3] it was -30.2% (inactive); in test [7] it was 7.9% (inactive); in test [8], 45.2% (inactive). Also, the inhibition of aggregation in test [2] was -30.1% (inactive). For the same compound, the nuclei count is 104% in test [2] and 111% in test [3]. For the same compound, the fluorescence slope in test [4] was -0.607 (inactive). Further, the NADPH fluorescence slope in test [5] was -5.2e-06 (inactive). In test [6], the slope is 0.00725 (inactive).

Consider `COC(=O)c1ccc(-c2nn(C)c(=O)c3ccccc23)cc1`, for which the cell count in test [1] worked out at 493. The inhibition is -5.5% (inactive) in test [1], -13.3% (inactive) in test [3], 8.98% (inactive) in test [7] and 29.2% (inactive) in test [8]. The inhibition of aggregation in test [2] is -11.1% (inactive). The values for the nuclei count in test [2] and in test [3] were 76.7% and 97.9%, respectively. The fluorescence slope in test [4] was -0.55 (inactive). Also, the NADPH fluorescence slope in test [5] was -3e-05 (inactive). Further, in test [6], the slope is 0.00686 (inactive).

On to `O=C(NCC1CCCO1)c1cccc(N2CCCC2=O)c1` (centres undefined), for which the cell count in test [1] was determined as 458. The inhibition in test [1] was -18.6% (inactive); in test [3], -32.7% (inactive); in test [7] it was 10.8% (inactive); in test [8], 4.03% (inactive). Besides, the inhibition of aggregation in test [2] is -1.3% (inactive). Also, the values for the nuclei count in test [2] and in test [3] were 88.8% and 115%, respectively. Besides, the fluorescence slope in test [4] was -0.376 (inactive). The NADPH fluorescence slope in test [5] is 2.3e-06 (inactive). Further, the slope in test [6] is 0.0057 (inactive).

Turning to `Cc1nc(CCNS(=O)(=O)c2cccs2)cs1`, the cell count in test [1] amounted to 371. The inhibition in test [1] is -4.4% (inactive); in test [3], -20.4% (inactive); in test [7], -9.77% (inactive); in test [8], -22.4% (inactive). Also, the inhibition of aggregation in test [2] is 6.9% (inactive). Besides, the nuclei count is 108% in test [2] and 102% in test [3]. Besides, the fluorescence slope in test [4] was -0.566 (inactive). Moreover, the NADPH fluorescence slope in test [5] was 2.6e-05 (inactive). For the same compound, the slope in test [6] is 0.00608 (inactive).

As to `CN(CC(=O)Nc1ccc2c(c1)OCCO2)S(=O)(=O)c1ccc(Br)s1`, in test [1], the cell count turned out to be 315. Moreover, the inhibition in test [1] is -1.9% (inactive); in test [3], -21% (inactive); in test [7] it was -3.5% (inactive); in test [8], 10.4% (inactive). The inhibition of aggregation in test [2] was -7.8% (inactive). In addition, the nuclei count worked out at 100% in test [2] and 98.5% in test [3]. The fluorescence slope in test [4] is -0.403 (inactive). Besides, the NADPH fluorescence slope in test [5] was -4.9e-05 (inactive). Besides, the slope in test [6] was 0.00399 (inactive).

On to `Nc1nc(SCc2nc3scc(-c4cccs4)c3c(=O)[nH]2)n[nH]1`, for which the cell count in test [1] was determined as 473. Besides, the inhibition in test [1] is 3.8% (inactive); in test [3], -112% (inactive); in test [7], 1.51% (inactive); in test [8] it was 4.54% (inactive). In test [2], the inhibition of aggregation was 10.7% (inactive). In addition, the nuclei count in test [2] amounted to 103%; in test [3], 116%. Also, the fluorescence slope in test [4] was -0.432 (inactive). Further, the NADPH fluorescence slope in test [5] is 8.2e-06 (inactive). In addition, in test [6], the slope was 0.00447 (inactive).

As for `CCN(CC)S(=O)(=O)c1ccc(F)cc1`, in test [1], the cell count was 630. Besides, the inhibition in test [1] is 2.4% (inactive); in test [3], -75.6% (inactive); in test [7], 13.9% (inactive); in test [8], 19.3% (inactive). Further, the inhibition of aggregation in test [2] is -0.6% (inactive). For the same compound, the nuclei count in test [2] was determined as 100%; in test [3] it was 114%. The fluorescence slope in test [4] was -0.506 (inactive). The NADPH fluorescence slope in test [5] was -0.000197 (inactive). For the same compound, the slope in test [6] was 0.00613 (inactive).

As to `COc1ccc(OCc2nc(C#N)c(N3CCN(c4ccc(OC)cc4)CC3)o2)cc1`, the cell count in test [1] turned out to be 479. Further, the inhibition in test [1] is 2.9% (inactive); in test [3], 15.1% (inactive); in test [7] it was -5.28% (inactive); in test [8] it was 3.87% (inactive). The inhibition of aggregation in test [2] is -2.2% (inactive). In addition, the nuclei count was determined as 73.6% in test [2] and 89.2% in test [3]. Also, in test [4], the fluorescence slope is -0.421 (inactive). Besides, in test [5], the NADPH fluorescence slope was 2.3e-05 (inactive). Moreover, the slope in test [6] is 0.0041 (inactive).

For `CC1CCN(C(=O)Cn2cc3c(n2)CCCC3)CC1`, the cell count in test [1] was 931. The inhibition was -1.8% (inactive) in test [1], -6.8% (inactive) in test [3], -32.6% (inactive) in test [7] and -60.8% (inactive) in test [8]. In test [2], the inhibition of aggregation was -26% (inactive). In addition, the nuclei count in test [2] worked out at 114%; in test [3], 89.8%. For the same compound, the fluorescence slope in test [4] was -0.612 (inactive). The NADPH fluorescence slope in test [5] was -7.4e-06 (inactive). Further, in test [6], the slope is 0.00712 (inactive).

Turning to `O=C(NCCOC(=O)C1COc2ccccc2O1)C1COc2ccccc2O1` (centres undefined), the cell count in test [1] was 357. In addition, the inhibition in test [1] was -2.1% (inactive); in test [3], -99.1% (inactive); in test [7], -2.25% (inactive); in test [8] it was 19.3% (inactive). Further, in test [2], the inhibition of aggregation was -2% (inactive). The nuclei count in test [2] was determined as 106%; in test [3], 128%. Further, in test [4], the fluorescence slope is -0.48 (inactive). Further, the NADPH fluorescence slope in test [5] was -3.8e-05 (inactive). Moreover, in test [6], the slope was 0.00608 (inactive).

`N#Cc1nc(COc2ccccc2)oc1NCCCn1ccnc1`: the cell count in test [1] was found to be 371. Further, the inhibition in test [1] is 5.2% (inactive); in test [3], 6.7% (inactive); in test [7], -11.6% (inactive); in test [8], -1.22% (inactive). In test [2], the inhibition of aggregation was 0.8% (inactive). The results for the nuclei count in test [2] and in test [3] were 95.5% and 90.9%, respectively. Besides, in test [4], the fluorescence slope is -0.629 (inactive). Moreover, the NADPH fluorescence slope in test [5] is -1.3e-05 (inactive). In addition, in test [6], the slope is 0.00641 (inactive).

Turning to `O=C(CSCc1cnn(-c2ccccc2)c1-n1cccc1)NCC1CCCO1` (centres undefined), the cell count in test [1] is 587. Also, the inhibition was -10% (inactive) in test [1], -1.9% (inactive) in test [3], 2.57% (inactive) in test [7] and 15.3% (inactive) in test [8]. In addition, the inhibition of aggregation in test [2] was -10.3% (inactive). The nuclei count came to 101% in test [2] and 121% in test [3]. In test [4], the fluorescence slope was -0.581 (inactive). Further, the NADPH fluorescence slope in test [5] is -4.7e-05 (inactive). For the same compound, in test [6], the slope was 0.00606 (inactive).

Consider `O=S(=O)(Cc1ccccc1)N1CCCCCC1`, for which the cell count in test [1] came to 451. The inhibition in test [1] was 5.2% (inactive); in test [3], -42.3% (inactive); in test [7] it was -4.29% (inactive); in test [8], 4.76% (inactive). Further, in test [2], the inhibition of aggregation is -1% (inactive). Moreover, the nuclei count in test [2] was found to be 91%; in test [3], 103%. In addition, the fluorescence slope in test [4] is -0.497 (inactive). Besides, the NADPH fluorescence slope in test [5] was -5.8e-05 (inactive). Also, the slope in test [6] is 0.00613 (inactive).
